Bioassay records from PubChem.
MsrA inhibitor: bovine MsrA enzyme inhibitors, primary screen, biochemical, absorbance, HTS | Methionine sulfoxide reductase A (Bos taurus) | purified bovine MsrA, absorbance read-out | inhibition, % at 15.5 µM | actives 0.75% (n = 360,000) | AID 651718, 2012; in the data active means inhibition above about 4.5%
proKLK7 act: proKLK7 zymogen activators, primary screen, biochemical, fluorescence intensity. purified proKLK7, EDANS-DABCYL substrate fluorescence; 100% is mature enzyme control, 0% vehicle. Kallikrein-7 (Homo sapiens), P49862. activation, % at 7 µM. actives 0.9% (n = 370,000);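 active means activation above the mean of all tested compounds plus 3 SD, computed per campaign excluding outliers beyond control limits, cut at about 13% in these data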
Target sequence (P49862 whole entry, looked up): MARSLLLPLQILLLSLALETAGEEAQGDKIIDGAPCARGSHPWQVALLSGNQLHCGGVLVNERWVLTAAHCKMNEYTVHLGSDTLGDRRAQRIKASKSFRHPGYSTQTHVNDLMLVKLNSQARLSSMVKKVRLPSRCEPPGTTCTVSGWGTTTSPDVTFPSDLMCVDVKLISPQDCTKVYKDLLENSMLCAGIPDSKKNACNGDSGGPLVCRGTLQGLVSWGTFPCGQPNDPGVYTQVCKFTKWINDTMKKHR
MsrA act: bovine MsrA enzyme activators, primary screen, biochemical, absorbance, HTS. activation, % at 10.6 µM. purified bovine MsrA, absorbance read-out. actives 0.3% (n = 360,000). Methionine sulfoxide reductase A (Bos taurus); in the data active means activation above about 7.5%
SMARCA2 activ: SMARCA2 (BRM) function activators, primary screen, cell-based, luminescence, high throughput. MG213 cells, MMTV-luciferase reporter, dexamethasone, overnight. activation, % at 9.1 µM. actives 1% (n = 370,000). AID 652017, 2013; in the data active means activation above about 7.8%
SMARCA2 act conf: SMARCA2 (BRM) function activators, confirmation, cell-based, luminescence, triplicate; shares compounds with SMARCA2 activ; MG213 cells, MMTV-luciferase with dexamethasone, overnight; MG213 cells expressing E1A, Rb sequestered; DMSO wells 0%, reference activator 100%; activation, % at 9.1 µM; actives 30% (n = 3,500);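 active means activation above its plate's cutoff, the mean activation of tested wells plus 3 SD, cut at about 7.9% in these data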
VP16 Luc act: GAL4-VP16 luciferase reporter activation, counter-screen for SMARCA2 (BRM) activator project, cell-based, pG5luc, luminescence, high throughput; HEK293 GAL4-VP16 pG5luc reporter; scaled: DMSO wells 0%, SAHA wells 100%; activation, % at 9.1 µM; actives 41% (n = 3,500); shares compounds with SMARCA2 activ;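 active means activation above the solvent-only control well mean plus 3 SD, averaged across control plates, cut at about 5.2% in these data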
Of the large screens only hits and unclear results are named; the others gave an inactive call (follow-up assays come after a bar, where shown). This is a sample that favours compounds with a hit; in the whole collection about 2.8% have one here.

Cc1ccc(NC(=S)NC(=O)C2CC2)c(C)c1	SMARCA2 activ 8.8 | SMARCA2 act conf inactive | VP16 Luc act inactive
CC1Cc2ccccc2N1C(=O)COC(=O)/C=C/c1ccc(F)cc1 (configuration not stated)	none
CCCN(CC(=O)Nc1ccccc1C)C(=O)c1ccc2ccccc2n1	none
Cc1ccc(C(=O)Oc2oc(-c3ccco3)nc2C=Nc2ccc(Cl)cc2)cc1	SMARCA2 activ 8.0 | SMARCA2 act conf inactive | VP16 Luc act 20
C=CCCC1(CCC)C(=O)/C(=C(\O)c2ccccc2)C(=O)C(CCC)=C1OC (configuration not stated)	none (no result: MsrA inhibitor, MsrA act)
O=C(c1ccco1)N1CCc2ccccc21	SMARCA2 activ 8.5 | SMARCA2 act conf inactive | VP16 Luc act inactive
COc1ccc(-n2c(COc3ccc(Cl)cc3)nnc2SCC(=O)c2ccc(-c3ccccc3)cc2)cc1	none (no result: MsrA inhibitor, MsrA act)
Cc1ccc(N/C=C(\C2OC(=O)c3ccccc32)[N+](=O)[O-])c(C)c1 (configuration not stated)	none
C/C(=N\Nc1ccccn1)c1cccs1	SMARCA2 activ 10.0 | SMARCA2 act conf 11 | VP16 Luc act 6.4
O=C(O)[C@@H]1C[C@@H](O)CN1	none (no result: MsrA act)
CCOC(=O)c1cccc(-c2cc(C(=O)OC)c3n(c2=O)CCC3)c1	none (no result: MsrA inhibitor, MsrA act)
COc1ccc(/C=N/NC(=O)C(=O)N2CCCC2)cc1	none
Cc1ccccc1C(=O)NNC(=O)c1ccc(Br)cc1	SMARCA2 activ 9.0 | SMARCA2 act conf inactive | VP16 Luc act 5.5
Cc1ccccc1NC(=S)c1ccc2ccccc2n1	SMARCA2 activ 8.2 | SMARCA2 act conf 16 | VP16 Luc act 7.6
CN(Cc1cc(=O)[nH]c2ccccc12)C(=O)c1ccccc1	SMARCA2 activ 9.4 | SMARCA2 act conf inactive | VP16 Luc act inactive
O=C(/C=C/c1ccccc1)NC(=O)c1ccccc1O	SMARCA2 activ 9.6 | SMARCA2 act conf 11 | VP16 Luc act 6.4
Cc1ccc(F)c(S(=O)(=O)NC(=O)C2(C)CCN2C(=O)Cc2cccc3ccccc23)c1 (configuration not stated)	none
CCOc1ccc(/C=C2\SC(N3CCc4ccccc4C3)=NC2=O)cc1	SMARCA2 activ 9.0 | SMARCA2 act conf inactive | VP16 Luc act inactive
N=c1n(CCN2CCCC2)c2ccccc2n1CC(O)c1ccc(Cl)c(Cl)c1 (configuration not stated)	SMARCA2 activ 14 | SMARCA2 act conf inactive | VP16 Luc act inactive
CC(C)(C)c1ccc(C#C[C@@H]2C=C[C@H](O)[C@@H](COC(=O)Nc3ccccc3)O2)cc1	none (no result: MsrA act)
CN(C)CCNC(=S)Nc1ccc(-c2nc3ccccc3[nH]2)cc1	SMARCA2 activ 8.3 | SMARCA2 act conf 16 | VP16 Luc act 5.9
CC1CCC2(CC1)NC(=O)N(CC(=O)Nc1ccc3c(c1)OCCO3)C2=O (configuration not stated)	SMARCA2 activ 12.4 | SMARCA2 act conf 10.4 | VP16 Luc act inactive
Cc1cc(Nc2cc(F)c(F)c(F)c2)cc(=O)n1-c1cc(F)c(F)c(F)c1	none (no result: MsrA act)
Nc1ccccc1C(=O)NN=Cc1cccc([N+](=O)[O-])c1	SMARCA2 activ 9.1 | SMARCA2 act conf 15.0 | VP16 Luc act inactive
O=C(Nc1ccc(Cl)cc1)Nc1ccc2c(c1)OCO2	SMARCA2 activ 9.0 | SMARCA2 act conf inactive | VP16 Luc act 11.2
Cc1cccc2sc(NC(=O)c3ccc(OCC4CCCO4)cc3)nc12 (configuration not stated)	SMARCA2 activ 12 | SMARCA2 act conf inactive | VP16 Luc act inactive
CCC1(c2ccc(OC)cc2)NC(=O)N(CC(=O)NC2CCCCC2C)C1=O (configuration not stated)	none
Nc1[nH]c2cc(C(F)(F)F)ccc2c1C(=O)NC1CCCCC1	none (no result: MsrA inhibitor, MsrA act)
COc1cccc(Cn2cc(COC(=O)NCCc3c[nH]c4ccccc34)nn2)c1	none (no result: MsrA inhibitor, MsrA act)
Nc1ccc2nc(COc3ccccc3)[nH]c2c1	SMARCA2 activ 12 | SMARCA2 act conf inactive | VP16 Luc act inactive
O=C(/C=C/c1ccco1)NCC(=O)N/N=C/c1ccccc1[N+](=O)[O-]	none
COc1ccc2c(c1)C(CC(C)=O)N(c1ccc(-c3cccs3)cc1)C(c1ccsc1)=C2 (configuration not stated)	none
CCOC(=O)c1csc(Nc2nc3ccc(F)cc3s2)n1	SMARCA2 activ 11.2 | SMARCA2 act conf inactive | VP16 Luc act 20.5
CCOC(=O)/C(C#N)=C1/SC(CC)C(=O)N1c1ccc(C)cc1 (configuration not stated)	none
Cc1cc(S(=O)(=O)N2CCC3(CC2)OCCO3)c(C)cc1Cl	SMARCA2 activ 12.4 | SMARCA2 act conf inactive | VP16 Luc act inactive
Cc1ccc2nc(Cl)c(C3CC(c4cccs4)=NN3S(C)(=O)=O)cc2c1 (configuration not stated)	SMARCA2 activ 11 | SMARCA2 act conf inactive | VP16 Luc act inactive
CC1=C(c2ccccc2)C(=O)C(C)(C)CC1=O	none (no result: MsrA act)
COC(=O)c1cc2c(c3c4ccccc4n(S(=O)(=O)c4ccc(OC)cc4)c13)C(=O)N(C)C2	none (no result: MsrA act)
O=S1(=O)CC(N2CCC(c3ccccc3)CC2)CN1Cc1ccccc1 (configuration not stated)	none
CN1CCN(C(=O)c2cn(C)c3ccc(S(=O)(=O)N(C)C4CCCCC4)cc3c2=O)CC1	SMARCA2 activ 8.5 | SMARCA2 act conf inactive | VP16 Luc act inactive
C=CCNC(=O)c1cc(-c2ccc3c(c2)OCO3)on1	SMARCA2 activ 9.1 | SMARCA2 act conf 8.2 | VP16 Luc act 10
O=C(O)c1ccc(COc2ccc3ccccc3c2)o1	SMARCA2 activ 8.6 | SMARCA2 act conf inactive | VP16 Luc act 8.7
COC(=O)c1c(-c2ccccc2)[nH]c(-c2nccc3ccccc23)c1C(=O)OC	SMARCA2 activ 8.4 | SMARCA2 act conf inactive | VP16 Luc act inactive
COc1ccc2c(ccc[n+]2[O-])c1	none
C=CCn1c(SCC(=O)NNC(=O)Nc2ccc(C)cc2)nnc1-c1ccccc1	none
Cc1ccc2cc(NC(=O)C3(C)CCN3C(C)C)ccc2n1 (configuration not stated)	none
CCc1cc(C(=O)O)c(NC(=O)/C=C/c2ccc(OC)cc2)s1	SMARCA2 activ 13.3 | SMARCA2 act conf inactive | VP16 Luc act 6.1
Cc1cccc(C)c1NC(=O)CNC(=O)c1ccc(N2CCCC2)c([N+](=O)[O-])c1	none
Cc1ccc(/C=C/c2nnc(-c3ccc(C)cc3)o2)cc1	none
